Measurements as given in PubChem BioAssay (NCATS).
Where “and” joins values, the source holds several entries; their conditions need not be identical. Identical values can stand only once. Records with an inconclusive call do not appear. Values without a mark were called inactive. Calls of active or inactive are those of the source. The call rests on the fitted dose curve; in most records, active means well fitted cell-killing curve with a large enough effect; inconclusive means small, poorly fitted or top-dose-only effect, or effect the other way; inactive means no such curve, though single readings can be large or run the other way.

Key:
[1] = Viability qHTS for spleen associated tyrosine kinase inhibitor (SYKi) naive MV4-11 cells (AID 1963823); details: MV4-11 AML viability, CellTiter-Glo luminescence, 72 h; series mostly up to 45 µM; further: nearly all actives have a fitted effect of over 40% in size
How it was run: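 Viability of MV4-11 AML cells lacking prior SYK inhibitor exposure is scored by CellTiter-Glo luminescence following 72 hr compound incubation at 37 C, 5% CO2, seeded at 500 cells per well.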

[2] = Viability qHTS for spleen associated tyrosine kinase inhibitor (SYKi) drug resistant MV4-11 cells (AID 1963824); details: SYKi-resistant MV4-11 viability, CellTiter-Glo, 72 h; series mostly up to 45 µM; further: nearly all actives have a fitted effect of over 35% in size
How it was run: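 CellTiter-Glo luminescence, read 10 min after reagent addition, reports viability after a 72 hr compound exposure. Cells are an MV4-11 line made resistant to SYK inhibition, seeded at 500 per well onto compound-containing plates.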
Potency means the concentration at half of the fitted maximal effect.

Structure (SMILES) | Potency [1] | Potency [2] | viability (% of control) [1] | viability, % of control [2]
COc1cc(O)c2c(c1)C1OC1C[C@H](O)[C@H](O)C(=O)/C=C\C[C@H](C)OC2=O (some centres not stated) | 3.26 µM (active) | 4.61 µM (active) |  | 
Cc1c(-c2ccc(O)cc2)n(Cc2ccc(OCCN3CCCCCC3)cc2)c2ccc(O)cc12 | 18.8 µM (active) and 8.33 µM (active) | 23.7 µM (active) and 9.34 µM (active) |  | 
Oc1cccc(Nc2ccnc3[nH]c4ccccc4c23)c1 | 1.84 µM (active) | 2.31 µM (active) |  | 
O=S(=O)(c1cccc2ccccc12)n1ccc2ccc(N3CCN4CCCC4C3)cc21 (configuration not stated) | 23.1 µM (active) | 20.6 µM (active) |  | 
Nc1nc(COC(=O)c2ccc([N+](=O)[O-])cc2)nc(Nc2ccccc2)n1 | inactive | inactive |  | 
COc1ccc(O[C@@H]2O[C@H](CO)[C@@H](O)[C@H](O)[C@H]2O)cc1OC | inactive | inactive |  | 
COc1cc(C2Oc3c(OC)cc(/C=C/C(=O)OC[C@H]4O[C@@H](OC(C)(C)C(=O)O)[C@H](O)[C@@H](O)[C@@H]4O)cc3C2CO)ccc1O (some centres not stated) | inactive | inactive |  | 
COc1cc(SC)ccc1C(=O)N1CCC(Cc2ccccc2)CC1 | 23.1 µM (active) | 16.6 µM (active) and 20.6 µM (active) |  | 
CC1(C)CC[C@]2(C(=O)O[C@@H]3O[C@H](CO)[C@@H](O)[C@H](O)[C@H]3O)CC[C@]3(C)C(=CCC4[C@@]5(C)C[C@@H](O)[C@H](O)[C@@](C)(CO)C5CC[C@]43C)C2C1 (some centres not stated) | inactive | inactive |  | 
C[C@@H]1CC[C@]2(C(=O)O[C@@H]3O[C@H](CO)[C@@H](O)[C@H](O)[C@H]3O)CC[C@]3(C)C(=CCC4[C@@]5(C)C[C@@H](O)[C@H](O)C(C)(C)C5CC[C@]43C)C2[C@]1(C)O (some centres not stated) | inactive | inactive |  | 
CCN(CC)Cc1cccc(/C=C/c2nc3ccc(F)cc3c(=O)n2-c2ccccc2Cl)n1 | 11.6 µM (active) | 9.2 µM (active) |  | 
Cn1c(NC[C@@H](N)Cc2ccccc2)nc(-c2ccncc2)c(-c2ccc3ccccc3c2)c1=O | 7.42 µM (active) | 6.61 µM (active) |  | 
O=C(CC12CC3CC(CC(C3)C1)C2)Nc1cccc2nc(NCCNCCO)ccc12 | 18.6 µM (active) | 16.4 µM (active) |  | 
O=C1c2c(O[C@@H]3O[C@H](CO)[C@@H](O)[C@H](O)[C@H]3O)cc(O)cc2OC1(O)Cc1ccc(O)cc1 (some centres not stated) | 2 µM (active) | 3.17 µM (active) |  | 
C=C1C(=O)O[C@@H]2C[C@H](C)[C@@H]3CC(=O)[C@H](O)[C@@]3(C)C[C@H]12 | 9.2 µM (active) | 11.6 µM (active) |  | 
C=C1CC[C@@H]2[C@@](C)(CO[C@@H]3O[C@H](CO)C(O)[C@H](O)C3O)[C@H](O)CC[C@@]2(C)[C@@H]1CC/C(C)=C/CO (some centres not stated) |  |  | 93.2% [at 9.25 µM] | 101% [at 9.25 µM]
Cc1nc2ccc(CN(C)c3ccc(C(=O)NC(CCC(=O)O)C(=O)O)s3)cc2c(=O)[nH]1 (configuration not stated) | 0.0065 µM (active) | 0.0073 µM (active) |  | 
CN(C)CCNC(=O)c1cccn2c(=O)c3cc4ccccc4cc3nc12 | 0.299 µM (active) | 0.422 µM (active) |  | 
CC(C)c1ccc(CO)cc1O[C@@H]1O[C@H](CO)[C@@H](O)[C@H](O)[C@H]1O | inactive | inactive |  | 
COC(=O)C1=CO[C@@H](O[C@@H]2O[C@H](CO)[C@@H](O)[C@H](O)[C@H]2O)[C@@H]2[C@@H](C)[C@@H](O)C[C@H]12 | inactive | inactive |  | 
CC(=O)O[C@@H]1[C@@H](OC(=O)/C=C/c2ccccc2)[C@@H](OC(C)=O)[C@H](O[C@H]2[C@@H]3C=CO[C@@H](O[C@@H]4O[C@H](CO)[C@@H](O)[C@H](O)[C@H]4O)[C@@H]3[C@@]3(CO)O[C@@H]23)O[C@H]1C | inactive | inactive |  | 
CC(C)C1C(OC(=O)/C=C/c2ccccc2)CC2(C)OC2CCC2(C)OC2C1O (configuration not stated) | inactive | inactive |  | 
C/C=C/C=C/C(CC(=O)O)Nc1ccc(C=O)cc1 (configuration not stated) | inactive | inactive |  | 
O=C(O)C[C@H]1CCC(=O)[C@@H]1C/C=C\CCO | inactive | inactive |  | 
C=C1C(=O)OC2/C=C(\CO)CC/C=C(\C=O)C(OC)C(OC(=O)C(C)CC)C12 (configuration not stated) | 10 µM (active) | 2.52 µM (active) |  | 
CC(=O)N[C@H]1[C@H](O[C@H]2CC[C@@]3(C)C(CC[C@]4(C)C3CC=C3C5CC(C)(C)CC[C@]5(C(=O)O)[C@H](O[C@@H]5O[C@H](CO)[C@@H](O)[C@H](O)[C@H]5O)C[C@]34C)C2(C)C)O[C@H](CO[C@@H]2OC[C@H](O)[C@H](O)[C@H]2O[C@@H]2OC[C@@H](O)[C@H](O)[C@H]2O)[C@@H](O)[C@@H]1O (some centres not stated) |  |  | 57% [at 9.25 µM] | 81.4% [at 9.25 µM]
